Source: PubChem (National Center for Advancing Translational Sciences (NCATS))
HT1080NT lethal: qHTS for induction of synthetic lethality in tumor cells producing 2HG: qHTS for the HT-1080-NT fibrosarcoma cell line. Potency, µM (titrated, usually from 46.1 µM), for inactives: at the highest dose activity, negative = less viability, actives largely listed as cytotoxic. HT-1080-NT fibrosarcoma viability, CellTiter-Glo ATP luminescence, 48 h. hit rate 1.6% among 360,000;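 further: NT is the 2HG producing partner of a matched IDH1 knockdown line; potency means the concentration at half of the fitted maximal effect; 0% = DMSO-treated cells and -100% = media-only wells without cells; nearly all actives have a fitted effect of over 55% in size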
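Toxicity toward the 2HG-producing NT line was scored as %Activity, normalised to DMSO and no-cell wells, from CellTiter-Glo luminescence after 48 hours' treatment.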
HT1080 IDH1KD tx: qHTS for induction of synthetic lethality in tumor cells producing 2HG: qHTS for the HT-1080-IDH1KD cell line. HT-1080 IDH1 knockdown viability, ATP luminescence, 48 h. Potency, µM (doses to about 46.1 µM), without a hit: at the highest dose activity, negative = toxicity, hits mostly cytotoxic. hit rate 2% among 360,000. AID 686971, 2013;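 further: potency means the concentration at half of the fitted maximal effect; 0% = DMSO wells and -100% = cell-free medium wells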
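Cytotoxicity counter-line: IDH1KD HT-1080, 48 h, CellTiter-Glo. Curves classed by r2, magnitude and activity.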
DT40 TDP1 no CPT: qHTS for Inhibitors of human tyrosyl-DNA phosphodiesterase 1 (TDP1): qHTS in cells in absence of CPT; DT40 Tdp1-/- hTDP1 cells, no CPT, ATP luminescence, 48 h; Potency, µM (titrated, usually from 46.2 µM), inactives show top-dose activity change, negative = growth inhibition, actives largely listed as inhibitors; hit rate 15% among 420,000; AID 686978, 2013; further: potency means the concentration at half of the fitted maximal effect; nearly all actives have a fitted effect of over 55% in size
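A cellular qHTS used chicken DT40 cells lacking endogenous Tdp1 but carrying stably transfected human TDP1. Compounds were applied without camptothecin, and cell growth kinetics were judged by ATP-dependent luminescence after ≥48 hr.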
IL-1B inflam inh: qHTS for Inhibitors of Inflammasome Signaling: IL-1-beta AlphaLISA Primary Screen | activity change, % at 57.5 µM | AID 743279, 2014 | hit rate 4.7% among 360,000 | THP-1 LPS/ATP IL-1B secretion, AlphaLISA, 16 h; active compounds read low; in the data active means activity change below about -50%; inconclusive means mostly about -30% to -49%
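Secreted IL-1B measured by AlphaLISA bead assay after 16 h compound exposure of THP-1 cells; compounds (final up to 57.5 uM) added 1 h before LPS (250 ng/mL) and ATP (1.25 mM) stimulation; lower signal means less secretion.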
TDP1 cell CPT: qHTS for Inhibitors of human tyrosyl-DNA phosphodiesterase 1 (TDP1): qHTS in cells in presence of CPT. hit rate 12% among 420,000. AID 686979, 2013. Potency, µM (titrated, usually from 46.2 µM), without a hit: at the highest dose activity change, negative = growth inhibition, actives largely listed as inhibitors. chicken DT40 Tdp1-/-;hTDP1 cells + 20 nM CPT, ATP luminescence, 48 h; further: potency means the concentration at half of the fitted maximal effect; nearly all actives have a fitted effect of over 55% in size
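Chicken DT40 Tdp1-/- cells complemented with human TDP1, 400 cells/well, exposed to compounds plus 20 nM camptothecin for at least 48 h at 37 C; viability read as ATP content by CellTiter-Glo luminescence.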
Starred values were filed as active, the others as inactive; ? = inconclusive; . = no result given; [ ] = another dose, or the depositor's remark. This is a sample that favours compounds with a hit; in the whole collection about 19% have one here. Unless noted, the call rests on the fitted dose curve; in most records, active means well fitted curve in the direction sought with a large enough effect; inconclusive means small, poorly fitted or top-dose-only effect, or another doubt; inactive means no such curve, though single readings can be large; an effect the other way counts as inactive or inconclusive. Unless noted, on the % scale 0 is the no-effect control and ±100 the full control effect.

SMILES	HT1080NT lethal	HT1080 IDH1KD tx	DT40 TDP1 no CPT	IL-1B inflam inh	TDP1 cell CPT
CCCN(CCC)CCCNC(=O)C1CCN(c2nc3ccc(CC)cc3s2)CC1	.	.	5.2µM*	.	5.8µM*
OC1CCN(Cc2cccc(Oc3ccccc3)c2)CC1	-3%	-19%	?	0	23µM*
N/C(=N\N=C/c1ccc(Br)cc1)N/N=C\c1ccc(Br)cc1	?	?	?	-64*	?
Cc1cc(C)cc(NC(=O)Cn2nnc(C(=O)NCc3ccc4c(c3)OCO4)c2N)c1	18µM*	?	0%	64	-4%
COc1cccc(N2CCN(S(=O)(=O)c3cc4c(cc3C)N(C)CCO4)CC2)c1	-12%	-25%	16µM*	-4	?
COc1ccc(NCC(=O)Nc2ccc(Cl)cc2C)c(OC)c1	?	16µM*	29µM*	?	?
O=C(COC(=O)C1C2CC3OC(=O)C1C3C2)Nc1cccc(Cl)c1 (stereo not given)	0%	1%	-9%	3	-1%
N#CC(C(=O)OC1CCCCC1)c1nc2ccccc2nc1N1CCOCC1 (stereo not given)	14%	13%	?	-19	?
CCCOc1ccc(N2C(=O)CC(N(CCc3ccccc3)C(=O)c3ccccc3)C2=O)cc1 (stereo not given)	-3%	-2%	0%	-15	1%
N#CCCN1CCN(C(=S)c2ccc(-c3ccc(Cl)c(Cl)c3)o2)CC1	?	?	?	-53*	26µM*
N#CCCN(C(=S)NC(=O)c1cccs1)c1ccccc1F	7%	6%	-28%	4	?
CCN1CCCC1CNC(=O)c1cc2cc(F)ccc2[nH]1 (stereo not given)	-11%	-13%	17%	18	-21%
COCCNC(=S)N(C)[C@H]1C[C@H]2c3cc(-c4ccccc4)ccc3CCN2C(=O)[C@H]1[C@H](C)O	1%	-9%	9.2µM*	4	?
Oc1ccc(/C=N/N2CCN(C3c4ccccc4-c4ccccc43)CC2)cc1O	-28%	?	10µM*	?	8.2µM*
Cc1cc(C)c2c(=O)[nH]c(=O)n(Cc3ccccc3)c2n1	0%	-3%	?	13	-6%
COc1cc(SC)ccc1C(=O)NCCc1ccccc1	24%	?	-107%	-7	15µM*
CCCOc1ccc(NC(=O)CC2Nc3ccccc3NC2=O)cc1 (stereo not given)	-2%	1%	?	-17	-11%
COc1ccccc1C(=O)NCCC(=O)N1CCN(c2ccc(C(F)(F)F)cn2)CC1	-9%	-9%	21µM*	-18	23µM*
Cc1cc(C)n(-c2nc3c(c(=O)[nH]c(=O)n3C)n2CC(O)COc2ccc(Cl)cc2Cl)n1 (stereo not given)	?	?	5.8µM*	116	6.5µM*
Cc1ccc(CNC(=O)c2ccc3c(c2)S(=O)(=O)c2ccccc2C3=O)o1	0%	0%	16µM*	-25	?
COCCCNc1oc(-c2ccccc2F)nc1C#N	10%	16%	-18%	-11	?
C[C@@H]1CN([C@@H](C)CO)C(=O)CCCn2nncc2CO[C@H]1CN(C)S(C)(=O)=O	-5%	-8%	?	19	-16%
CCSc1nnc(CNC(=O)C23CC4CC(CC(C4)C2)C3)n1Cc1ccccc1	-1%	-6%	?	-4	?
OC1(c2ccc(Cl)cc2)CCN(Cc2cn[nH]c2-c2ccc(F)cc2)CC1	21µM*	?	4.1µM*	?	13µM*
COc1cccc(-c2cc(C(=O)N3CCc4ccccc4C3)[nH]n2)c1	16%	1%	-14%	22	-18%
SMILES	HT1080NT lethal	HT1080 IDH1KD tx	DT40 TDP1 no CPT	IL-1B inflam inh	TDP1 cell CPT
Cn1c(=O)c2c(nc(CN3CCN(c4ccccc4F)CC3)n2Cc2ccc(F)cc2)n(C)c1=O	.	.	10µM*	.	10µM*
COc1ccc(S(=O)(=O)N2CCN=C2SCc2cccc(C)c2)cc1	-1%	-17%	?	?	-5%
COc1ccc(CC(=O)NCc2ccc(F)cc2)cc1S(=O)(=O)N1CCOCC1	0%	6%	-8%	9	-27%
CC(C)c1ccc(CN(Cc2ccco2)c2cnc(S(C)(=O)=O)nc2C(=O)Nc2ccc(F)cc2)cc1	.	.	21µM*	.	?
CC(=NNC(=S)N(Cc1ccccn1)Cc1ccccn1)c1cnccn1	?	0.58µM*	0.82µM*	104	0.58µM*
Cc1cc2nccc(-c3ccc(OCCCF)cc3)n2n1	10%	17%	0%	-24	0%
Nc1nc2cc(Cl)ccc2cc1C(=O)NCCCc1ccccc1	?	-23%	15µM*	44	?
CCCCN1C(=O)C(O)(c2c(C)[nH]c3ccccc23)c2ccccc21 (stereo not given)	.	.	5.8µM*	.	5.8µM*
CCCS(=O)(=O)NC(=O)C1(C)CCN(C(=O)COc2ccccc2)C1 (stereo not given)	3%	10%	12%	2	3%
CCCNC(=O)CSc1c(CCC)cnc2c1c(=O)n(C)c(=O)n2C	.	.	-6%	.	0%
Cn1cccc1C(C#N)c1ncc(C(F)(F)F)cc1Cl (stereo not given)	8%	-1%	7.3µM*	-2	?
O=C(CSc1oc(-c2ccccc2)nc1S(=O)(=O)c1ccc(Cl)cc1)NC1CCCCC1	.	.	-14%	.	-3%
Cc1cc(F)ccc1S(=O)(=O)Nc1nc2ccccc2nc1Cl	-9%	-9%	?	-51*	?
CN(C)c1ncc2ncc(=O)n(Cc3cccs3)c2n1	.	.	21µM*	.	?
Cc1ccccc1-c1nnc(SCC(=O)Nc2cccnc2Cl)o1	18µM*	23µM*	16µM*	15	13µM*
FC(F)(F)C(Oc1nc(Nc2ccc(Cl)cc2)nc(N2CCOCC2)n1)C(F)(F)F	?	-5%	21µM*	-76*	?
CC(C)OCCCn1c(-c2ccc(Br)cc2)c[nH]c1=S	-18%	-9%	?	-13	?
COc1ccccc1NC(=O)COc1ccccc1C(=O)Nc1ccccc1	-5%	-26%	?	?	?
Cc1cccc(N=C2NC(=O)/C(=C/c3cccnc3)S2)c1C	2%	-10%	-27%	-7	?
Cc1ccc(NC(=O)CCl)c(C)c1	?	?	26µM*	-99*	?
